In the library only some 2.3% were active in any assay of this set; here they are far more common.
aSyn rescue = alpha-synuclein toxicity inhibition in yeast | Yeast expressing alpha-synuclein, growth rescue, BacTiter-Glo, 24 h | AID 652106 | Potency, µM (series often up to 46.1 µM), for inactives: at the top dose growth rescue (activation), usual class: activators | actives 0.14% (n = 370,000); note: potency is the fitted concentration of half-maximal effect; % of control where 0% means no effect; nearly all actives have a fitted effect of over 65% in size
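Screening used galactose-induced yeast with toxic alpha-synuclein levels, exposed to compound for 24 hr at 30 deg C. Cell growth, read with BacTiter-Glo luminescence, gave the measured signal.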
TDP-43 yeast inh = rescues yeast growth from TDP-43 toxicity | Potency, µM (top dose mostly 46.1 µM), for the others: at the highest dose growth rescue (activation), hits mostly activators | actives 1.8% (n = 410,000) | TDP-43 expressing yeast growth rescue, BacTiter-Glo, 24 h; note: potency is the fitted concentration of half-maximal effect; % of control where 0% means no effect; nearly all actives have a fitted effect of over 50% in size
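Growth rescue of TDP-43-toxic yeast measured as ATP luminescence (BacTiter-Glo). Cells grown to mid-log in raffinose, induced in galactose at OD600=0.02, exposed to compound 24 hr at 30 deg C.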
pAkt inh = inhibitors of Akt phosphorylation; Neuro2A IGF-stimulated pAkt S473 HTRF, 20 min; stronger effect = lower value; activity change, % for hits at 50 µM; actives 0.32% (n = 360,000); AID 651550; in the data active = activity change below about -80%; inconclusive = mostly about -51% to -80%; note: % is set by controls: 0 for no effect and ±100 for the full control effect
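Single-point screen (50 µM final compound) in Neuro2A cells stimulated 20 min with 6 nM IGF at 37 deg C. After lysis, Ser473-phosphorylated Akt read by HTRF (ex 330 nm, em 615/665 nm) as the 665/615 ratio.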
Abeta rescue = restores growth of yeast expressing A-beta42 peptide. yeast expressing A-beta42, growth rescue, OD600, 48 h; response scale: 0% DMSO, 100% iron-clioquinol control. Potency, µM (series often up to 46.1 µM), usual class: activators. actives 0.063% (n = 410,000). AID 1347071; note: potency is the fitted concentration of half-maximal effect; nearly all actives have a fitted effect of over 55% in size
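Yeast A-beta toxicity model in growth medium with pinned compounds, 48 h at 30 C; growth read as absorbance at 600 nm. Normalized to FeCl3/clioquinol equimolar mix (positive) and DMSO (negative).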
FUS yeast rescue = suppressors of FUS proteinopathy in yeast; Potency, µM (doses to about 76.6 µM), most hits filed as activators; actives 0.24% (n = 390,000); S. cerevisiae FUS-expressing, growth rescue, OD600, 24 h;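 note: potency is the fitted concentration of half-maximal effect; plate controls were DMSO vehicle for no effect and reference control for full effect; nearly all actives have a fitted effect of over 55% in size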
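Steps: raffinose overnight preculture; dilution to OD 0.005 in 2% galactose minimal medium; compound addition (concentration series); 24hr at 30C, 99% humidity; absorbance read at 600 nm.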
* = called active by the depositor; i = inactive; u = inconclusive; x = not tested or not shown; [ ] = another dose, or the depositor's remark. Unless noted, calls come from the whole dose curve; as a rule, active = well fitted curve in the direction sought with a large enough effect; inconclusive = small, poorly fitted or top-dose-only effect, or another doubt; inactive = no such curve, though single readings can be large; an effect the other way counts as inactive or inconclusive.

SMILES	aSyn rescue	TDP-43 yeast inh	pAkt inh	Abeta rescue	FUS yeast rescue
O=C(c1cnccn1)N1CCc2c([nH]c3ccccc23)C1c1cccc(Cl)c1 (configuration not stated)	u	18µM*	i	i	u
COC(=O)C(C)Sc1nc2c(c(=O)[nH]c(=O)n2C)n1CCCc1ccccc1 (configuration not stated)	8%	-1%	i	i	i
O=C(Cc1cccc2ccccc12)N/N=C/c1ccc(Sc2nc3ccccc3s2)o1	4%	2%	-112%*	i	u
O=S(=O)(NCCc1csc2nc(-c3ccc(F)cc3)nn12)c1ccc(Oc2ccccc2)cc1	x	17%	x	i	i
COc1ccc(/C=C/c2ccc3cccc(O)c3n2)c(OC)c1OC	u	u	i	i	i
Cc1ccc(C)c2c1cc(C)c1nnc(SCc3ccccn3)n12	x	11µM*	x	i	i
O=C(CSc1nccn1C1CCCC1)Nc1ccc(C(F)(F)F)cc1	x	26%	x	i	i
Cc1ccc(NC(=O)Cn2ncn3c(cc4ccccc43)c2=O)cc1C	x	25%	x	i	i
Nc1cc(-c2cccc(Br)c2)nn1Cc1ccccc1	13%	u	i	i	x
Nc1ccc(-c2nc3ncccc3o2)c(Cl)c1	14µM*	-3%	i	i	i
OC(c1ccc(Cl)cc1)c1ncc(-c2ccc(Oc3ccccc3)cc2)[nH]1 (configuration not stated)	-1%	20µM*	i	i	u
Cc1[nH]ccc(=O)c1OCc1c(Cl)cccc1Cl	-12%	0%	-114%*	i	i
CCCCCn1c(SCCc2ccccc2)nc2c1c(=O)[nH]c(=O)n2C	9%	20%	-112%*	i	i
CC(=O)c1cccc(OCC(=O)Nc2ccccc2N2CCOCC2)c1	0%	22µM*	i	i	i
CCn1c(-c2ccccc2Cl)nn(CC(=O)Nc2ccc(OC)cc2)c1=S	11%	-14%	-106%*	i	i
Fc1ccc(CSc2nnc(-c3cccnc3)o2)cc1	2%	u	i	i	i
CCNC(=S)N1CCc2ccccc2C1	0%	3%[9.22 µM]	i	i	i
Cc1ccc(NC(=O)c2cc(S(=O)(=O)N3CCCCC3)c[nH]2)cc1N(C)C	x	10%	x	i	i
CC1CCC(Nc2ncnc3onc(-c4ccc(F)cc4)c23)CC1 (configuration not stated)	x	u	x	i	i
COc1cc(NC(=O)CN2CCN(c3ccc(F)cc3)CC2)cc(OC)c1	x	8%	x	i	i
O=C1CCCCC1C(Nc1ccc(Br)cc1)c1ccccc1 (configuration not stated)	19%	13µM*	i	i	i
O=C1C2C(c3ccccc3)C=CC(c3ccccc3)C2C(=O)N1CCCO (configuration not stated)	13%	5%	-102%*	i	i
COc1ccc(C(O)c2nc(-c3ccc(Cl)cc3)cs2)cc1 (configuration not stated)	11µM*	u	i	u	i
O=C(c1cccs1)n1cc(C(=S)N2CCOCC2)c2ccccc21	x	20µM*	x	i	i
O=C(C1CCCN(S(=O)(=O)c2cc(Cl)ccc2Cl)C1)N1CCCC1 (configuration not stated)	5%	u	i	i	x
SMILES	aSyn rescue	TDP-43 yeast inh	pAkt inh	Abeta rescue	FUS yeast rescue
Cc1c(C(=O)NCc2cccc(Cl)c2)sc2nc3n(c(=O)c12)CCCC3	x	22µM*	x	i	i
CC(=C1SC(=S)NC1=O)c1ccccc1	-12%	13µM*	i	i	x
COc1cccc(NC(=O)CN2C(=O)C3(SCC(=O)N3c3cc(C)cc(C)c3)c3ccccc32)c1 (configuration not stated)	0%	14%	x	i	i
COc1cc2c(cc1OC)CN(C(=O)Cc1c(F)cccc1Cl)CC2	10%	16µM*	i	i	i
O=[N+]([O-])c1cccc(NC(=S)N2CCc3ccccc32)c1	2%	13µM*	i	u	i
CCCOC(=O)c1cccc(Nc2nc(C(=O)OCC)nc3ccccc23)c1	x	22µM*	x	i	i

High-throughput results from PubChem BioAssay.
